Here are results for seven compounds from PubChem BioAssay (NCATS).

Several values for one entry are separate records, joined by “and”; a condition that tells them apart may be missing. Equal entries are not always repeated. Records with an inconclusive call do not appear. Values without a mark were called inactive. Activity calls are given as the source filed them. Calls come from the whole dose curve; as a rule, active = well fitted curve in the direction sought with a large enough effect; inconclusive = small, poorly fitted or top-dose-only effect, or another doubt; inactive = no such curve, though single readings can be large; an effect the other way counts as inactive or inconclusive.

For experiment [1], the target named is Cellular tumor antigen p53 (Homo sapiens) (UniProt P04637). Put plainly: Primary qHTS for small molecule compounds that upregulate eGFP-tagged delta133p53alpha (in N-terminal) cells. (AID 2060322).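 Note: cells pre-induced with doxycycline then dosed without doxycycline; 0% = DMSO vehicle and 100% = reference activator; nearly all actives have a fitted effect of over 75% in size.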 Conditions: NCI-H358 eGFP-delta133p53alpha fluorescence, 24 h; activation: hits give high values. An outline of the steps: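 NCI-H358 cells pre-induced 24 h with 10 ng/ml doxycycline for eGFP-delta133p53alpha, plated dox-free and exposed 24 h at 37C to titrated compounds. Fixed, Hoechst-stained; gated GFP peak intensity by laser scanning cytometry, normalized to DMSO (0%) and 57.5 uM 5-azacytidine (100%).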

Experiment [2] is described as follows: BET inhibitor-based combinations targeting novel dependencies in MECOM-rearranged (r) AML: MV-4-11 cell line (AID 2202233). Note: nearly all actives have a fitted effect of over 45% in size. Note: potency is the fitted concentration of half-maximal effect. Conditions: MV-4-11 AML viability, CellTiter-Glo luminescence, 48 h; series mostly up to 46 µM. An outline of the steps: (§1)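 Normalized to DMSO and empty-well controls, the luminescence data from CellTiter-Glo after 48 hr drug exposure were fitted across 11 concentrations. Reported metrics are area under the dose-response curve and its Z-transformed form.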
For orientation: In ATP-based viability assays light output follows the ATP content of the culture.

The nature of experiment [3]: BET inhibitor-based combinations targeting novel dependencies in MECOM-rearranged (r) AML: HNT-34 cell line (AID 2202234). Note: nearly all actives have a fitted effect of over 35% in size. Note: potency is the fitted concentration of half-maximal effect. Conditions: HNT-34 AML viability, CellTiter-Glo luminescence, 48 h; series mostly up to 46 µM. In a few lines: as §1
Experiment [4] in a line: BET inhibitor-based combinations targeting novel dependencies in MECOM-rearranged (r) AML: UCSD-AML1 cell line (AID 2202235). Note: nearly all actives have a fitted effect of over 40% in size. Note: potency is the fitted concentration of half-maximal effect. Conditions: UCSD-AML1 AML cells viability, CellTiter-Glo, 48 h; series mostly up to 46 µM. An outline of the steps:
as §1

Experiment [5] in a line: BET inhibitor-based combinations targeting novel dependencies in MECOM-rearranged (r) AML: SET-2 cell line (AID 2202231).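 For viability: plate controls were DMSO treated cells for no effect and wells without cells for full effect.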 Note: nearly all actives have a fitted effect of over 35% in size. Note: potency is the fitted concentration of half-maximal effect. The conditions noted are these: SET-2 AML cells viability, CellTiter-Glo luminescence, 48 h; viability: hits give low values, concentration not given here. An outline of the steps:
(§2)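 Here, 11-point titrations of each agent were applied to 500 seeded cells and incubated 48 hr; CellTiter-Glo signal, scaled against DMSO and empty wells, was integrated as AUC, then Z-scored within the individual line.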

The nature of experiment [6]: BET inhibitor-based combinations targeting novel dependencies in MECOM-rearranged (r) AML: AML-191 cell line (AID 2202236;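 note: plate controls were vehicle wells for no effect and wells without cells for full effect; nearly all actives have a fitted effect of over 35% in size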). Conditions: AML-191 viability, CellTiter-Glo luminescence, 48 h; series mostly up to 46 µM. An outline of the steps: as §2
Experiment [7] can be described thus: BET inhibitor-based combinations targeting novel dependencies in MECOM-rearranged (r) AML: AML-194 cell line (AID 2202237; note: nearly all actives have a fitted effect of over 40% in size; note: potency is the fitted concentration of half-maximal effect). Conditions: AML-194 (MECOM-r AML) viability, CellTiter-Glo, 48 h; series mostly up to 46 µM. In a few lines:
as §2

A short description of experiment [8]: BET inhibitor-based combinations targeting novel dependencies in MECOM-rearranged (r) AML: OCI-AML3 cell line (AID 2202232). Note: nearly all actives have a fitted effect of over 35% in size. Note: potency is the fitted concentration of half-maximal effect. The conditions noted are these: CellTiter-Glo luminescence, 48 h; Potency: OCI-AML3 viability; series mostly up to 46 µM. An outline of the steps:
as §2

Chain of Cellular tumor antigen p53 (Homo sapiens) (P04637 whole entry, looked up): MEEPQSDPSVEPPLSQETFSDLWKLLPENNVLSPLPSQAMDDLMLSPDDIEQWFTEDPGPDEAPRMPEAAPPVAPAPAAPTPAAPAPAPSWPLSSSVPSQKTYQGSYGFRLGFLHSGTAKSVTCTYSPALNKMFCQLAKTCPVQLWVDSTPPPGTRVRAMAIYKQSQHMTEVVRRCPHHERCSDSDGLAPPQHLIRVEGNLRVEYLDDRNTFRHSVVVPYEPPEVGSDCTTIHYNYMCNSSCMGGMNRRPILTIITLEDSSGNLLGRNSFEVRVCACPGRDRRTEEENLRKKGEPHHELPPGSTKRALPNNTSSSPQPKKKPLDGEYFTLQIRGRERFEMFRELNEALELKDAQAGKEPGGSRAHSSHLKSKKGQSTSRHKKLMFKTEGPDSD

Take `CC(C)(C)c1cc(C=C(C#N)C#N)cc(Br)c1O`: the activation in experiment [1] was 19.6%. In addition, the Potency in experiment [2] is 18.6 µM (active); in experiment [3], 16.6 µM (active); in experiment [4], 33.2 µM (active).

A word on the viability: it is a read-out of living cells in per cent, often relative to untreated cells. For `Cc1ncc(OC[C@@]2(c3cccc(F)c3)C[C@H]2C(=O)Nc2ccc(F)cn2)c(C)n1`, the activation in experiment [1] was -13.1%. Further, in experiment [5], the viability was 92.7%. Besides, the Potency result in experiment [3], in experiment [4], in experiment [6] and in experiment [7] was “inactive” each time.

`COC[C@@H](NC(C)=O)C(=O)NCc1ccccc1`: the activation in experiment [1] was -5.83%. Also, in experiment [5], the viability was 112%. Besides, the Potency result in experiment [8], in experiment [2], in experiment [3], in experiment [4], in experiment [6] and in experiment [7] was “inactive” each time.

On to `CCN1C[C@]2(OC(=O)c3ccccc3NC(C)=O)CC[C@H](OC)[C@@]34[C@H]5CC6[C@@H](OC)C[C@](O)(C(C[C@@H]23)[C@@H]14)[C@@]5(O)[C@@H]6OC`, for which the activation in experiment [1] was 24.6%. For the same compound, the Potency result in experiment [8], in experiment [2], in experiment [4], in experiment [6] and in experiment [7] was “inactive” throughout.

Consider `O=S(=O)(F)Cc1ccccc1`, for which, in experiment [1], the activation is 5.78%. In addition, in experiment [5], the viability is 112%. In addition, the Potency entry in experiment [8], in experiment [3], in experiment [4], in experiment [6] and in experiment [7] was “inactive” in each case.

Turning to `O=c1[nH]c2ccccc2n1C1CCN(Cc2ccc(-c3[nH]c4cc5ncnc5cc4nc3-c3ccccc3)cc2)CC1`, in experiment [1], the activation was 5.59%. Also, the viability in experiment [5] was 104%. For the same compound, the Potency in experiment [8] was 9.34 µM (active); in experiment [2], 14.8 µM (active); in experiment [7], 20.9 µM (active).

Turning to `Fc1ccc(C(OCCN2CCN(CCCc3ccccc3)CC2)c2ccc(F)cc2)cc1`, in experiment [1], the activation is 0.57% and -55.2%. For the same compound, the Potency in experiment [5] was 23.5 µM (active); in experiment [8] it was 29.5 µM (active); in experiment [4], 26.3 µM (active); in experiment [7] it was 23.5 µM (active).
